Several values for one entry are separate records, joined by “and”; a condition that tells them apart may be missing. Equal values may be shown once. About 83,000 compounds went through this panel and 20% of them were active in at least one assay; those are over-represented in the sample as a whole.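 Growth was measured after 48 h exposure to one concentration of compound in 96-well plates. Values under 10 count as active.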 Activity calls are given as the source filed them.
These compounds were tested on MDA-MB-468 breast (assay: NCI-60 one-dose screen, 48 h (100 = growth as untreated, 0 = no growth, -100 = all killed)). Details: 10 µM unless noted.
`Cc1cc2cc3c(=O)[nH]c(=O)cc-3n(CC(O)C(O)C(O)CO)c2cc1C` (stereo not given) was tested, and the growth was 122% (inactive).
For `O=C(CCNNC(=O)c1ccncc1)NCc1ccccc1`, the growth was 75% (inactive).
With `O=C1Nc2c(C(=O)O)cccc2/C1=N/c1n[nH]c(=S)s1` the growth was 89.4% (inactive).
In the case of `COC(=O)c1c(C)nc(C)c2c1C(=O)C(Br)=C(NCCN1CCOCC1)C2=O`, the growth is reported as 83.4% (inactive).
For `COc1cc(C2CC(c3ccc4c(c3)OCO4)=NN2C=O)cc(OC)c1OC` (stereo not given), the growth was -12.7% (active).
In the case of `O=C1/C(=C/c2ccc(Br)cc2)C=C(c2ccccc2)N1CCc1ccccc1`, the growth is reported as 45% (inactive).
`CCc1nnc(NC(=O)c2cc(-c3ccc(Cl)cc3Cl)oc2C)s1` was tested, and the growth was 94% (inactive).
With `Cc1cccc2c(=O)c3c(sc12)c(N1CCNCC1)nc1ccccc13` the growth was 65.4% (inactive).
With `CC1CC(C)(C)OB(OC(C)CC(C)(C)OB2OC(C)CC(C)(C)O2)O1` (stereo not given) the growth was 105% (inactive).
With `CN[C@]12CC3(C=CC(=O)C=C3)O[C@@]1(Cc1ccc(OC)cc1)N(C)C(=O)N2` the growth was 36.4% (inactive).
For `CCN(CC)c1ccc2cc(NC(=O)OCCNC(=O)CCNC(=O)[C@H](CC(C)C)NC(=O)C(C)(C)NC(=O)C(C)(C)NC(=O)[C@H](CC(C)C)NC(=O)CCNC(=O)C(C)(C)NC(=O)[C@H](CC(C)C)NC(=O)CCNC(=O)[C@@](C)(CC)NC(=O)[C@H](C)NC(=O)CCNC(=O)C(C)(C)NC(=O)[C@H](C)NC(=O)[C@@H]3CCCN3C(=O)[C@@](C)(CC)NC(=O)[C@H](Cc3ccccc3)NC(=O)C3CCCN3C(=O)C(C)(C)NC(=O)C3CCCN3C(=O)C(C)(C)NC(C)=O)c(=O)oc2c1` (stereo not given in full), the growth was -83% (active).
`c1ccc(Cc2nn3cc(-c4ccccc4)nc3s2)cc1` was tested, and the growth was 101% (inactive).
`CNC(=O)c1cn(C2CC2)c2cc(N3CCN(C(=O)c4cc(OC)c(OC)c(OC)c4)CC3)c(F)cc2c1=O` was tested, and the growth was 103% (inactive).
`C=C1C(=O)O[C@H]2[C@H]1CC/C(Cn1cc(-c3ccc(N)cc3)nn1)=C\CC[C@@]1(C)O[C@@H]21` was tested, and the growth was -44.8% (active).
`O=C(N/N=C/c1cccs1)c1[nH]c2ccc(Br)cc2c1-c1ccccc1` was tested, and the growth was -8.42% (active).
With `Nc1c(C(=O)Nc2ccccc2)sc2nc3c(cc12)CN(C(=O)OCc1ccccc1)CC3` the growth was 63.8% (inactive).
`N/C(=N\C(N)=N\c1nc2ccccc2s1)c1ccnc(Br)c1` was tested, and the growth was 96.6% (inactive).
`COc1ccc(OC)c(C2OC(c3ccc4ccccc4c3O)=NN2C(C)=O)c1` (stereo not given) was tested, and the growth was 53.9% (inactive).
For `COc1cc2c(c(OC)c1OC)-c1ccc(NCc3ccccc3)c(=O)cc1[C@@H](NC(C)=O)CC2`, the growth was 17.3% (inactive).
`OCCNc1nc(NCCO)nc(Nc2ccc(C3=NN(c4ccc(Cl)cc4)C(c4ccc(Cl)cc4)C3)cc2)n1` (stereo not given) was tested, and the growth was 85.7% (inactive).
In the case of `CCCCCS(=O)(=O)Nc1ccc(C(=O)O)cc1`, the growth is reported as 104% (inactive).
For `COc1ccc(N/C=C/C2=[N+](C)c3ccccc3C2(C)C)c(OC)c1`, the growth was 80.5% (inactive).
`c1ccc2[nH]c(-c3ccc(Nc4nc(N5CCCCC5)nc(N5CCOCC5)n4)cc3)nc2c1` was tested, and the growth was -3.66% (active).
In the case of `Clc1ccc(-c2n[nH]c3c2Cc2ccccc2-3)cc1Cl`, the growth is reported as 75.3% (inactive).
With `Fc1ccc(-c2cc(C(Cl)Cl)no2)cc1` the growth was 104% (inactive).
`CC1=C(C#N)C(C)(C)C(C#N)=C(C)N1` was tested, and the growth was 98.6% (inactive).
In the case of `O=C(CCl)N(O)c1ccc(/C=C/c2ccccc2)cc1`, the growth is reported as 25% (inactive) and 6.6% (active).
With `Cc1cc(Cl)c2c(Cl)ccc(Cl)c2n1` the growth was 105% (inactive).
With `CSc1nc(S(C)(=O)=O)nc2[nH]c(=O)[nH]c12` the growth was 103% (inactive).
For `COc1ccc(C2[C@@H](c3ccccc3)C(=O)N2c2cc(OC)c(OC)c(OC)c2)cc1F` (stereo not given in full), the growth was -4.41% (active).
`O=S(=O)(NC1c2ccccc2Oc2ccccc21)c1cc(Cl)ccc1Cl` was tested, and the growth was 78.9% (inactive).
With `C=CC(=O)NCc1cccc(Nc2ncc(Br)c(NCCCNC(=O)C3CCC3)n2)c1` the growth was -80.4% (active).
In the case of `Cc1cccc(CNc2c3ccccc3nc3ccccc23)c1`, the growth is reported as -0.391% (active).
With `C#CC[C@@H]1C[C@]2(C)[C@H]3CC[C@@H]4[C@H]5C(C(=C)C)CC[C@]5(C(=O)NCCCN5CCN(CCCN)CC5)CC[C@@]4(C)[C@]3(C)CC[C@H]2C(C)(C)[C@H]1OC(C)=O` (stereo not given in full) the growth was -76.5% (active).
For `CN(C)CCCn1c(=O)c2ccccc2c2ccccc21`, the growth was 66% (inactive).
`O=C(CCl)Nc1ccc(NC(=O)c2cc(Cl)ccc2O)c(Cl)c1` was tested, and the growth was 79.7% (inactive).
For `COc1ccc(C2CC(c3cccc(Nc4ccnc5cc(Cl)ccc45)c3)=NN2c2ccccc2)cc1` (stereo not given), the growth was 63.3% (inactive).
For `O=C(c1ccccc1)C(O)C(Br)(CBr)c1ccccc1` (stereo not given), the growth was 50.7% (inactive).
In the case of `O=c1c(Br)ccc(Br)cc1Br`, the growth is reported as -65.9% (active).
For `COc1cc2c(c(OC)c1OC)CCC(c1cccc(NC(=O)c3cccc(Br)c3)c1)O2` (stereo not given), the growth was 75.2% (inactive).
